Results from PubChem BioAssay (NCATS).
Inconclusive results are not listed. A call without a number means that no potency is given here. Unmarked numbers belong to inactive results. Activity calls are given as the source filed them. The call rests on the fitted dose curve; in most records, active means well fitted cell-killing curve with a large enough effect; inconclusive means small, poorly fitted or top-dose-only effect, or effect the other way; inactive means no such curve, though single readings can be large or run the other way.

What was measured:
[1] = Viability qHTS for spleen associated tyrosine kinase inhibitor (SYKi) naive MV4-11 cells (AID 1963823); settings: MV4-11 AML viability, CellTiter-Glo luminescence, 72 h; series mostly up to 45 µM; further: nearly all actives have a fitted effect of over 40% in size
Procedure, shortened: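 Seeding of 500 SYKi-naive MV4-11 cells per well onto pre-dispensed compounds preceded a 72 hr incubation at 37 C. Luminescent CellTiter-Glo signal, read after 10 min at room temperature, reflected viable cells.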

[2] = Viability qHTS for spleen associated tyrosine kinase inhibitor (SYKi) drug resistant MV4-11 cells (AID 1963824); settings: SYKi-resistant MV4-11 viability, CellTiter-Glo, 72 h; series mostly up to 45 µM; further: nearly all actives have a fitted effect of over 35% in size
Procedure, shortened: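 SYK-inhibitor-resistant MV4-11 AML cells were seeded at 500 per well onto compound and cultured 72 hours (37 °C, 5% CO2). CellTiter-Glo was then added, and after 10 min at room temperature, luminescence gave viability.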
Potency means the concentration at half of the fitted maximal effect.

| Compound | Potency [1] | Potency [2] | viability (% of control) [1] | viability, % of control [2] |
| --- | --- | --- | --- | --- |
| CCN1CCN(Cc2ccc(-c3cc4c(NC(C)c5ccccc5)ncnc4[nH]3)cc2)CC1 (stereo not given) | 0.92 µM (active) | 1.3 µM (active) | – | – |
| C[C@@H]1O[C@@H](O[C@H]2[C@H](O[C@H]3[C@H](O[C@H]4CC[C@@]5(C)C(CC[C@]6(C)C5CC=C5[C@@H]7CC(C)(C)C[C@@H](O)[C@]7(C)CC[C@]56C)[C@@]4(C)CO)O[C@H](C(=O)O)[C@@H](O)[C@@H]3O)O[C@H](C(=O)O)[C@H](O)[C@@H]2O)[C@H](O)[C@H](O)[C@H]1O (stereo not given in full) | – | – | 83.8% [at 9.25 µM] | 86.7% [at 9.25 µM] |
| CC#CC(=O)N1CC[C@@H](n2c(=O)n(-c3ccc(Oc4ccccc4)cc3)c3c(N)ncnc32)C1 | 7.42 µM (active) | 8.33 µM (active) | – | – |
| COc1cc2occc2c(O[C@@H]2O[C@H](CO)[C@@H](O)[C@H](O)[C@H]2O)c1CCC(=O)O | inactive | inactive | – | – |
| COc1ccc(OC(=O)N(CC(=O)O)Cc2ccc(OCCc3nc(-c4ccccc4)oc3C)cc2)cc1 | inactive | inactive | – | – |
| COC(=O)C1=CO[C@@H](O[C@@H]2O[C@H](CO)[C@@H](O)[C@H](O)[C@H]2O)[C@H]2[C@@H]1[C@H](O)[C@H](O)[C@]2(C)O | inactive | inactive | – | – |
| CC(C)(O)C1CC=C(C(=O)OCC2OC(Oc3c(O)cc(C(=O)O)cc3O)C(O)C(O)C2O)CC1 (stereo not given) | inactive | inactive | – | – |
| CC(C)=CCC[C@](C)(O[C@@H]1O[C@H](CO[C@@H]2O[C@@H](CO)[C@H](O)[C@H]2O)[C@@H](O)[C@H](O)[C@H]1O)[C@H]1CC[C@]2(C)[C@@H]1[C@H](O)C[C@@H]1[C@@]3(C)CC[C@H](O[C@@H]4O[C@H](CO)[C@@H](O)[C@H](O)[C@H]4O[C@@H]4O[C@H](CO)[C@@H](O)[C@H](O)[C@H]4O)C(C)(C)[C@@H]3CC[C@]12C | inactive | inactive | – | – |
| Cc1cc2ncc(C(=O)NCC(C)(C)NCC(=O)N3CCC[C@H]3C#N)cn2n1 | inactive | inactive | – | – |
| O=C(/C=C/c1c(C(=O)O)[nH]c2cc(Cl)cc(Cl)c12)Nc1ccccc1 | inactive | inactive | – | – |
| CC(C#N)C(C)O[C@@H]1O[C@H](CO)[C@@H](O)[C@H](O)[C@H]1O (stereo not given in full) | inactive | inactive | – | – |
| CC1(CO)CC2C(O)C3=C(CC(C)(O)C2C1)C(=O)OC3 (stereo not given) | inactive | inactive | – | – |
| CC1(C)C[C@@H]2[C@H](C1)[C@@]1(C)C[C@]13C(O)OC[C@]3(O)[C@H]2O (stereo not given in full) | inactive | inactive | – | – |
| O=C(O)CC(CCc1ccccc1)OC1OC(CO)C(O)C(O)C1O (stereo not given) | inactive | inactive | – | – |
| C[C@@H]1O[C@@H](O[C@H]2[C@H](O)[C@@H](O[C@@H]3O[C@H](CO)[C@H](O)[C@H](O)[C@H]3O)[C@H](O[C@H]3CC[C@@]4(C)C(CC[C@]5(C)C4CC=C4[C@@H]6CC(C)(C)CC[C@]6(C(=O)O[C@@H]6O[C@H](CO)[C@@H](O)[C@H](O)[C@H]6O)CC[C@]45C)C3(C)C)O[C@@H]2C(=O)O)[C@H](O)[C@H](O)[C@H]1O (stereo not given in full) | – | – | 82.7% [at 9.25 µM] | 90.8% [at 9.25 µM] |
